# From PubChem BioAssay AID1347073 (National Center for Advancing Translational Sciences (NCATS), 2019)
# Screen size: about 45,000 compounds; about 200 (0.44%) were called active. About 7% were inconclusive and are not listed. The call rests on the fitted dose curve; in most records, active means well fitted activation curve with a large enough effect; inconclusive means small, poorly fitted or top-dose-only effect; inactive means no such curve, though single readings can be large or run the other way. The entries come from a sample that favours actives as a whole.
# Experiment: qHTS of TDP-43 Inhibitors: NCGC Sytravon Library Screen; further: nearly all actives have a fitted effect of over 55% in size; on growth rescue (activation): 0% is about no effect
# Conditions: yeast TDP-43 toxicity rescue, BacTiter-Glo growth, 24 h; series mostly up to 46.1 µM; growth rescue (activation): at the top concentration
# How it was run: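 TDP-43-expressing yeast, pregrown in raffinose, seeded at OD600 0.02 in galactose medium with compound for 24 hr at 30 deg C. Growth read by BacTiter-Glo luminescence, so rescue of toxicity appears as activation.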
# Potency means the concentration at half of the fitted maximal effect.
Compound,growth rescue (activation),Potency
O=C(CCc1c[nH]c2ccccc12)NCCOc1ccccc1,-0.599% (inactive),–
Nc1nc(SCC(=O)NN(c2ccccc2)c2ccccc2)n[nH]1,-8.42% (inactive),–
COc1ccc(NC(=O)C2(C)Cc3c(-c4cccc(NC(C)=O)c4)ccnc3O2)cc1 (centres undefined),-1.39% (inactive),–
N/C(=N\OC(=O)c1ccc2c(c1)OCO2)c1ccc(Br)cc1,–,3.55 µM (active)
CC(C)(C)SCCNC(=O)c1cccc([N+](=O)[O-])c1,3.85% (inactive),–
NS(=O)(=O)c1ccc(N2C(=O)C3C4CC(C(Br)C4Br)C3C2=O)cc1 (centres undefined),5.23% (inactive),–
O=C(Nc1ccccc1)/C(=C\c1ccco1)NC(=O)c1ccco1,2% (inactive),–
CC(C)(C)c1nnc2sc(SCC(O)=C(C#N)c3nc4ccccc4[nH]3)nn2c1=O,2.04% (inactive),–
Cc1noc(C)c1-c1ccc(C(=O)NCc2ccncc2)c2occc12,-0.761% (inactive),–
CCn1cc(C(=O)NCC(=O)NC(C)(C)CO)c(=O)c2cc3c(cc21)OCO3,6.6% (inactive),–
COc1ccc(NC(=O)C2COc3ccccc3O2)cc1 (centres undefined),20.8% (inactive),–
Cc1ccc(OCc2n[nH]c(=S)n2-c2ccc(C)cc2)cc1,12.9% (inactive),–
O=C(NCCc1ccccc1)c1ccc2c(c1)N(Cc1ccccc1)C(=O)c1ccccc1S2(=O)=O,14% (inactive),–
O=C(COC(=O)c1ccncc1)Nc1ccc2c(c1)OCO2,5.9% (inactive),–
COCCCNC(=O)c1ccc(-c2c(C)noc2C)c2ccoc12,14.9% (inactive),–
CCCSc1ncc(Cl)c(C(=O)Nc2c(C(=O)Nc3ccccc3)oc3ccccc23)n1,5.87% (inactive),–
O=C(N/N=C/c1ccc2c(c1)OCO2)C(=O)N1CCCC1,10.5% (inactive),–
CN(Cc1nc2ccccc2s1)C(=O)c1ccc(F)cc1,0.189% (inactive),–
COc1ccc(N(C)S(=O)(=O)c2cccc3nsnc23)cc1,21.5% (inactive),–
O=C(c1cnccn1)N1CCN(S(=O)(=O)c2cccc(Cl)c2)CC1,12.7% (inactive),–
COCCCNc1ccn2nc(-c3ccc(CC(C)C)cc3)cc2n1,-47.9% (inactive),–
CC(C)(C)c1ccccc1NC(=O)CN1C(=O)NC2(CCCC2)C1=O,-20.9% (inactive),–
CCOc1ccccc1Oc1cn[nH]c1-c1ccc(OC)cc1O,–,15.8 µM (active)
Cc1cccc(NC(=O)c2ccc([N+](=O)[O-])o2)c1,-89% (inactive),–
CCOC(=O)Cc1csc(SCc2cc(=O)oc3cc(O)ccc23)n1,2.23% (inactive),–

Compound,growth rescue (activation),Potency
COc1cccc(CC(=O)OCC(=O)NCc2ccc3c(c2)OCO3)c1,-6.63% (inactive),–
CC(C)=CCN1CCN(Cc2ccc(Oc3ncccn3)cc2)CC1CCO (centres undefined),2.62% (inactive),–
CN(C)C(CNC(=O)c1cccc(C#N)c1)c1ccco1 (centres undefined),-1.02% (inactive),–
O=C(NC1CC1)C(Cc1ccccc1)NS(=O)(=O)c1ccccc1F (centres undefined),5.63% (inactive),–
COc1ccccc1OCc1ccc(C(=O)NC(C)c2ccccc2)o1 (centres undefined),-10.7% (inactive),–
Cc1ccc(/C=N/NC(=O)CN2CCN(Cc3ccccc3)CC2)s1,19.6% (inactive),–
CC(OC(=O)c1ccc(Cl)cc1O)C(=O)NCCC1=CCCCC1 (centres undefined),-10.8% (inactive),–
CN(C)S(=O)(=O)N1CCN(c2ccc([N+](=O)[O-])cc2)CC1,5.23% (inactive),–
CCC1CCCCN1C(=O)CSc1nc2c(c(=O)n(C)c(=O)n2C)n1C (centres undefined),-3.65% (inactive),–
CC(C)(C)c1ccc(CN2C(=O)c3ccccc3S2(=O)=O)cc1,-10.6% (inactive),–
O=C(C1CCN(Cc2ccc(Cl)cc2)CC1)N1CCN(Cc2ccc3c(c2)OCO3)CC1,14.4% (inactive),–
NS(=O)(=O)c1cccc(NC(=O)CN2CCCc3ccccc32)c1,12.9% (inactive),–
Nn1c(SCC(=O)Nc2ccc3c(c2)CCC3)nnc1C1CC1,12% (inactive),–
N#Cc1ccccc1NC(=O)c1ccc2c(c1)OCO2,15.1% (inactive),–
O=C(CCn1c(=O)c2sccc2n(Cc2ccc(F)cc2)c1=O)NCc1ccc2c(c1)OCO2,11% (inactive),–
CCOC(=O)C1CCN(c2ccc(C(=O)O)cc2[N+](=O)[O-])CC1,18.7% (inactive),–
Cc1ccc(NC(=O)CN(C)C(=O)c2ccc(Br)o2)cc1,-3.69% (inactive),–
COc1ccc(N2CCN(C(=O)C3CCN(C(=O)c4ccccc4Cl)CC3)CC2)cc1,9.74% (inactive),–
Cc1ccc(C)c(S(=O)(=O)N2CCN(c3ncnc4sccc34)CC2)c1,–,11.2 µM (active)
Cc1ccc(Cl)cc1NC(=S)N(CCN(C)C)Cc1cccs1,18.7% (inactive),–
CC(C)c1nc2sc3c(c2c(=O)n1N)CC(C)(C)OC3,20.6% (inactive),–
COc1ccc(C(C(=O)NC2CCCC2)N(CCCO)C(=O)Cn2nnc(-c3ccc(C)o3)n2)cc1 (centres undefined),-3.96% (inactive),–
CN(C)c1ccnc(Nc2ccc(F)cc2)c1C#N,9.98% (inactive),–
O=C(C1CCN(S(=O)(=O)c2ccc(Br)s2)CC1)N1CCN(C2CCCCC2)CC1,9.07% (inactive),–
